TWEAK Fn14 block – inhibitors of TWEAK-Fn14 signaling, primary screen, luciferase reporter cells, uHTS; inhibition, % at 10 µM; TWEAK-stimulated Fn14 reporter cells, luciferase luminescence, 8 h; 2% of 360,000 active; in the data active = inhibition above about 50%
Shn3 3UTR inh – reduction of Shn3 3'UTR firefly luciferase signal, primary screen, Schnurri-3 inhibitor project, cell-based, Clone20 osteoblasts, set 2 | Clone20 osteoblast Shn3 3'UTR firefly luciferase, 24 h | inhibition, % at 12.5 µM | 0.52% of 360,000 active;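 active = mean inhibition of at least 75% with every replicate also reaching 75%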;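 also: 0% = median of neutral control wells and 100% = pilot-screen positive control compound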
MITF TRPM1 inh – inhibitors of MITF-dependent TRPM1 promoter reporter, primary screen, cell-based, SK-MEL-5, single point, luciferase. inhibition, % at 12.5 µM. SK-MEL-5 TRPM1 promoter luciferase, 24 h. 0.83% of 330,000 active;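 active = mean inhibition across replicates of 60% or more, whatever share of single replicates reaches that level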
TROY signal inh – inhibitors of TROY-driven NF-kB signaling, primary screen, Q293 LMP1-TROYcd cells, NF-kB luciferase, uHTS; 0.98% of 360,000 active; AID 1347056, 2019; Q293 LMP1-TROYcd NF-kB luciferase reporter, 4 h; inhibition, % at 10 µM;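 active = compounds whose plate-normalised and pattern-corrected inhibition of the luciferase reporter signal at the single screening dose is 50% or more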
Peg3 promoter – Peg3 promoter-driven luciferase inhibitors, primary screen, cell-based, HeLa, luciferase luminescence | HeLa PEG-Prom luciferase reporter, overnight | inhibition, % at 20 µM | 1.7% of 360,000 active;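 active = inhibition of at least 50% at 20 µM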
EBV LMP1 NFkB – EBV LMP1-driven NF-kappaB luciferase reporter inhibitors, primary screen, cell-based, luminescence, single point; LMP1-induced NF-kappaB luciferase reporter cells; inhibition, % at 12.5 µM; 0.69% of 350,000 active; AID 504558, 2011; in the data active = inhibition above about 41%;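 also: 0% = neutral control wells and 100% = reference inhibitor control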
* marks the source's active call; other numbers are inactive results; i = inactive; nt = no result shown. Most compounds without a hit are left out; they make up all but 4.1% or so of the library.

SMILES | TWEAK Fn14 block | Shn3 3UTR inh | MITF TRPM1 inh | TROY signal inh | Peg3 promoter | EBV LMP1 NFkB
COc1cc(OC)c(CN2CCc3c([nH]c4ccccc34)C2)cc1Br | 25 | 19 | 17 | 16 | 21 | 75*
Cc1c(CC(=O)NCCCC(=O)O)c(=O)oc2cc3c(cc12)CCC(C)(C)O3 | 81* | 19 | 51 | 39 | 25 | 11
Cc1ccc(NS(=O)(=O)c2ccc(C(=O)N3CCN(S(=O)(=O)c4ccccc4)CC3)cc2)cc1 | 5 | 79 | 10 | 26 | 23 | 3
COc1ccc(/C=C2\SC(=S)N(CCC(=O)NCCc3ccc(O)cc3)C2=O)cc1 | 2 | -8 | 6 | -21 | 102* | 0
NC1=NN=C(c2ccc3c(c2)OCCO3)CS1 | 58* | -29 | 9 | 45 | -11 | 36
COc1ccc(CCNc2oc(COc3ccc(Br)cc3)nc2C#N)cc1OC | 25 | 13 | -1 | 59* | 35 | 0
Cc1cc(C)nc(N2N=C(C(F)(F)F)CC2=O)n1 | 2 | 3 | 16 | 0 | 14 | -2
Cc1cc(C(=O)CSc2nnc(-c3ccccc3)n2-c2ccccc2)c(C)n1-c1ncn[nH]1 | -16 | 0 | 3 | -17 | 15 | 1
Cn1c2ccccc2c(=O)c2cc(C#Cc3cccc(N)c3)ccc21 | -117 | -94 | -80 | -52 | -286 | 52*
CNc1c(NS(=O)(=O)c2ccc(CC(C)C)cc2)c(=O)oc2ccccc12 | -20 | -3 | 4 | -3 | 15 | -3
O=C(CN1CCN(c2ncc(C(F)(F)F)cc2Cl)CC1)NCCNc1ncc(C(F)(F)F)cc1Cl | 76* | 45 | 11 | nt | 42 | 2
CCC(C)Nc1nc(-c2cccc(OC)c2O)nc2ccccc12 (stereo not drawn) | 64* | 30 | 3 | 60* | 54* | -2
O=C(Nc1cc(C(F)(F)F)ccc1N1CCOCC1)c1ccccc1F | 62* | 6 | -1 | nt | 10 | 4
CCCCn1c(NC(=O)c2ccccc2Cl)c(C#N)c2nc3ccccc3nc21 | -32 | -4 | 3 | 76* | 53* | 11
CCOC(=O)CC(=O)CSc1nc2sc(C)cc2c(=O)n1Cc1ccco1 | -8 | 11 | 13 | 7 | 4 | 7
CCSc1nnc([C@H](Cc2ccccc2)NC(=O)OC(C)(C)C)o1 | -15 | -8 | -14 | -13 | 5 | 4
CC(Oc1ccccc1)C(=O)NC1C(=O)N2C1SC(C)(C)C2C(=O)O (stereo not drawn) | -2 | 20 | 10 | 4 | -6 | 9
COc1cc2c3nnc(-c4ccc(F)cc4)c-3cn(Cc3ccc(C)cc3)c2cc1OC | i | 18 | 85* | -18 | 66* | -40
Oc1ccc2ccccc2c1C=NNc1ccccn1 | 16 | 72 | -8 | -44 | -79 | 58*
CC(C)Cn1c([N+](=O)[O-])nc2c1c(=O)[nH]c(=O)n2C | 48 | nt | 40 | 12 | 17 | -3
CCOC(=O)N1CCC(N2C(=O)c3ccccc3C2Nc2cc(Cl)c(OC)cc2OC)CC1 (stereo not drawn) | 2 | 20 | -8 | -4 | 14 | 75*
COc1ccc(CN(Cc2cccn2C)C(=O)c2cc3cc(OC)ccc3[nH]2)cc1 | -28 | 17 | 10 | 6 | 36 | -2
CC(C)(C)OC(=O)N1CCC(Cc2cc(-c3cccnc3)no2)(C(=O)O)CC1 | -3 | -3 | 10 | -3 | -4 | 12
CC(CCN1CCOCC1)c1ccccc1 (stereo not drawn) | 60* | -56 | -20 | 5 | 3 | 12
Cn1c2ccccc2c(=O)c2cc(C#CC3=CCCCC3)ccc21 | 48 | -51 | 13 | 60* | -80 | -10
SMILES | TWEAK Fn14 block | Shn3 3UTR inh | MITF TRPM1 inh | TROY signal inh | Peg3 promoter | EBV LMP1 NFkB
COC(=O)c1ccccc1NC(=O)c1nc(S(=O)(=O)Cc2ccccc2)ncc1Cl | 76* | 95* | 93* | 58* | 92* | 10
CC(NC(=O)CN(C)S(=O)(=O)c1cccc2nsnc12)c1ccccc1 (stereo not drawn) | -7 | -14 | -13 | 1 | -6 | 1
CCN(CC(=O)Nc1c(F)cccc1F)C(=O)c1cc(-c2cccs2)nn1-c1ccccc1 | 20 | 8 | 3 | 25 | 58* | -12
CCc1ccc(-c2cn(-c3nc(C)cc(C)n3)c(=N)o2)cc1 | 91* | 1 | -1 | -1 | -6 | 12
O=C(CSc1nccn1-c1ccccc1)c1ccc(Cl)cc1 | -12 | -1 | -3 | -9 | -93 | -6
CC(C)C(C(=O)NCC1CCCO1)N(C(=O)CNS(=O)(=O)c1ccccc1)C1CCCCC1 (stereo not drawn) | -19 | 13 | nt | -14 | 3 | -1
COc1ccccc1OCC(=O)N/N=C/c1cccc2cccnc12 | 2 | 3 | 12 | 3 | -7 | -3
COc1cccc(/C=N/NC(=O)N/N=C/c2cccc(OC)c2O)c1O | -4 | 66 | -6 | -41 | 14 | 31
O=C(Nc1ccc(S(=O)(=O)NC2=NCCCCC2)cc1)c1ccc2ccccc2n1 | 14 | 33 | 1 | -62 | -93 | 5
COc1ccc(CNC(=O)CN(C(=O)c2snc(C(N)=O)c2N)c2ccccc2F)cc1 | -5 | 8 | 10 | 4 | 13 | 7
Cc1cc(C)n(CC(O)Cn2c3ccccc3c3ccccc32)n1 (stereo not drawn) | -12 | 2 | -14 | 12 | 8 | 1
Cc1ccc(Nc2nc(N)nc(CSc3nc4ccccc4s3)n2)cc1 | 83* | 8 | -38 | 44 | -37 | -20
O=C(Nc1cccc2ncccc12)c1ccc([N+](=O)[O-])o1 | 18 | 20 | 46 | 13 | 51* | -28
O=C(CSc1nnc2c(n1)[nH]c1ccccc12)NCc1ccccc1F | 0 | 18 | 7 | -10 | 10 | 7
COc1ccc(-c2cc(C(F)(F)F)nc(S(=O)(=O)CCCC(=O)Nc3cccc(O)c3)n2)cc1OC | 96* | -3 | nt | 53* | 96* | nt
O=C(NC(=S)/C(=C1\CCCCCN1)[N+](=O)[O-])c1ccccc1 | 99* | 33 | 27 | 87* | -15 | 40*
Cc1ccc(NC(=O)CSCC(=O)OC(C)C(=O)Nc2ccccc2C)cc1 (stereo not drawn) | -13 | -3 | -7 | -11 | -21 | -4
CCOC(=O)c1nc(NCc2ccccc2C)c2ccccc2n1 | 16 | 6 | -12 | -10 | 8 | 2
COC(=O)c1c(-c2ccc(OC)c(OC)c2)csc1N | 11 | 17 | 6 | -1 | -9 | -8
